High-throughput results deposited in PubChem BioAssay by several laboratories.
Most compounds without a hit are left out; they make up all but 4% or so of the library.
FBA Mtb inh – inhibits M. tuberculosis FBA enzyme | P9WQA3 | purified M. tuberculosis FBA, fluorescence read-out | inhibition, % at 1 µM | 2.3% of 360,000 active | AID 588726; in the data active = inhibition above about 27%
Target sequence (P9WQA3 whole entry, looked up): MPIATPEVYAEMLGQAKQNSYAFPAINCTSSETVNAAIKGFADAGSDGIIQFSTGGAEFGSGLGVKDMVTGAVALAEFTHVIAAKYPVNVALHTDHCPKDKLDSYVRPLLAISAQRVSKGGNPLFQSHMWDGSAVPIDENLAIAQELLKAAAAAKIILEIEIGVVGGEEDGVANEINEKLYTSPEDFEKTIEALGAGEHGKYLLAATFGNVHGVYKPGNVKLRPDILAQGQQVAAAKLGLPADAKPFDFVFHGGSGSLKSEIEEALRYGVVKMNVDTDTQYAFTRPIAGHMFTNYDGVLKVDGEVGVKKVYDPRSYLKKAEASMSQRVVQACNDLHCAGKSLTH
Mtb betalactam – beta-lactam sensitization of Mtb H37Rv | M. tuberculosis H37Rv growth with meropenem, percent inhibition | inhibition, % at 25 µM | 0.27% of 330,000 active; call rule not given here;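 note: growth measured after seven days incubation then overnight dye step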
MazF activator – activators of E. coli MazEF toxin-antitoxin RNase. P0AE70. FAM/BHQ RNA-DNA oligo cleavage fluorescence, 5 h. activation, % at 20 µM. 0.32% of 350,000 active; in the data active = activation above about 50%
Target sequence (P0AE70 whole entry, looked up): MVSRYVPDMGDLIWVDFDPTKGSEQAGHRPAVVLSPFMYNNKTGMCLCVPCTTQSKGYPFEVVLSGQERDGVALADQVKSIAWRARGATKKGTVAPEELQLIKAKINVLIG
GDH-TPI counter – GDH-TPI coupled enzyme inhibition counter-screen; AID 588335; 1.2% of 360,000 active; GDH-TPI coupled enzyme counterscreen, NADH absorbance; inhibition, % at 4.8 µM
CCHFV vOTU inh – blocks the CCHF virus ovarian tumor domain protease; CCHFV vOTU protease, Pep-AMC fluorescence; inhibition, % at 11.5 µM; 0.55% of 370,000 active; AID 651958
Hits are given with their value; 0 = inactive; - = not tested or not shown; + = active, no number. Cut-off read from the data, not from the text of the source, unless noted: active = inhibition above about 30%; inactive = the rest.

SMILES | FBA Mtb inh | Mtb betalactam | MazF activator | GDH-TPI counter | CCHFV vOTU inh
COc1ccc(CC(N)c2csc(Nc3ccc(C(C)=O)cc3)n2)cc1 (stereo not given) | 0 | - | - | 38 | 0
O=C(O)c1ccc(N/N=C/C=C/c2ccccc2)cc1 | 0 | 0 | 0 | 33 | 0
COc1ccc(NC(=O)c2cc3c(-c4ccc(OC)c(OC)c4)nn(C)c3s2)cc1OC | 0 | 0 | 0 | 38 | 0
Cc1ccc(S(=O)(=O)Nc2nc3ccccc3nc2NCC2CCCO2)cc1C (stereo not given) | 0 | 0 | 0 | 33.3 | 0
Cc1cc(C)nc(OC(=O)c2c(Cl)cc(Cl)cc2Cl)n1 | 0 | 0 | 0 | 0 | 0
COc1ccc(N(CC(=O)Nc2ccccc2OC)S(=O)(=O)c2ccc(NC(C)=O)cc2)cc1 | 0 | 0 | 0 | 31 | 0
CC(=O)Oc1ccccc1/C=C/c1ccc2ccccc2[n+]1C | 0 | 0 | 0 | 30.8 | 0
O=c1[nH]c(/C=C\c2cccc(Cl)c2)nc(O)c1[N+](=O)[O-] | 0 | 0 | 0 | 51 | 0
CC(=O)Nc1cccc2c1Cc1cc([N+](=O)[O-])ccc1-2 | 0 | - | 0 | 40 | 0
O=C(OCCCN1CCC2(CCCCC2)C1=O)c1ccccc1 | - | - | - | - | 0
CCOC(=O)Cc1csc(NC(=O)/C=C/c2ccco2)n1 | 0 | 0 | 0 | 75 | 0
CCn1c2ccccc2c2cc(C=Nn3c(-c4ccccc4C)n[nH]c3=S)ccc21 | - | - | - | - | 0
CC1(C)CC(=O)c2sc(NS(C)(=O)=O)nc2C1 | 0 | 0 | 0 | 35 | 0
S=c1[nH]nc(-c2cccnc2)n1/N=C/c1ccccc1 | 0 | 0 | 0 | 0 | 0
C[C@H]1C2CC(OC(=O)Nc3ccc(C#N)cc3)C(C2)[C@H]2CCCCN21 (stereo not given in full) | - | - | - | - | 0
CCOC(=O)c1cnc(-c2ccccc2)nc1C(F)(F)F | 0 | 0 | 0 | 0 | 0
c1cn(CCCNc2ncnc3sc4c(c23)CCC4)cn1 | 0 | 0 | 0 | 0 | 0
O=C(Nc1nc2ccccc2n1CCOc1ccccc1)c1ccco1 | 0 | 0 | 0 | 34 | 0
Cc1ccc(C2=CC(c3ccc(N(C)C)cc3)n3nnnc3N2)cc1 (stereo not given) | 0 | 0 | 64 | 0 | 0
O=C(O)CCc1ccc(-c2ccccc2)n1Cc1ccco1 | 0 | 0 | 0 | 0 | 0
CCOc1cc(/C=C2\SC(=S)N(C(C(=O)O)c3ccccc3)C2=O)ccc1O (stereo not given) | 0 | 0 | 0 | 38 | 0
Cc1cccc(N(C)S(=O)(=O)c2c[nH]c3ccc([N+](=O)[O-])cc23)c1 | 0 | 0 | 0 | 0 | 0
COc1cc2cc(C(=O)NCCc3ccccc3)[nH]c2cc1OC | 160.3 | 0 | 0 | 0 | 0
C=CCn1c(O)c(/C=N/N2CCCCC2c2cccnc2)c(=O)[nH]c1=S (stereo not given) | 0 | 0 | 0 | 31.0 | 0
CCOC(=O)c1ccccc1OCc1cc(/C=N/NC(=O)c2ccncc2)ccc1OC | 0 | 0 | 0 | 37.9 | 0
SMILES | FBA Mtb inh | Mtb betalactam | MazF activator | GDH-TPI counter | CCHFV vOTU inh
Cc1cc(C)nc(SCC(=O)c2ccc(O)cc2O)n1 | 0 | 0 | 0 | 50 | 0
c1ccc2c(c1)Cn1nnnc1-2 | 135 | 0 | 0 | 0 | -
Cc1ccc(-c2cc(C(=O)N=Nc3c(O)[nH]c4ccccc34)[nH]n2)cc1C | - | - | - | - | 0
C/C(=N\Nc1nc2ccccc2[nH]1)c1cc2ccccc2o1 | 0 | 0 | 0 | 33 | 0
Cc1ccc(S(=O)(=O)NN=C2CCC(C(C)(C)C)CC2)cc1[N+](=O)[O-] (stereo not given) | 0 | 0 | 115.0 | 0 | -
C=CCn1c(-c2ccccc2)ccc(C#N)c1=O | 0 | 0 | 0 | 0 | 0
O=C(NCCN1CCOCC1)c1cc(-c2ccccc2)nc2ccccc12 | 0 | - | 0 | 0 | 0
CCCCCCC(=O)N/N=C/c1c(O)n(CCCC)c(=S)[nH]c1=O | 0 | 0 | 0 | 0 | 0
CCN(CC)S(=O)(=O)c1ccc(N/N=C(\C)c2cccnc2)nc1 | 0 | 0 | 0 | 35 | 0
CC(C)Cn1c(-c2cccs2)nc2nc3ccccc3nc21 | + | 0 | 0 | 0 | 0
O=C(Nc1nccs1)c1cnc2sccn2c1=O | 0 | - | 0 | 45 | 0
COc1cc(/C=C2\S/C(=N/S(=O)(=O)c3ccccc3)NC2=O)c([N+](=O)[O-])cc1OC | 0 | 0 | 0 | 43 | 0
O=C(Nc1nc2ccccc2n1CCOc1ccc(Cl)cc1)c1ccco1 | 0 | 0 | 0 | 0 | 0
Cc1cc(=O)oc2c3c(cc(OCC(=O)NC(C)C)c12)OC(C)(C)CC3 | + | 0 | 0 | 0 | 0
